The campaign covered roughly 47,000 compounds. About 140 (0.3%) were called active. Cut-off read from the data, not from the text of the source: active = inhibition above about 30%; inactive = the rest. For the sample, actives were picked, then their nearest neighbours and some compounds at random.
Target: Ubiquitin carboxyl-terminal hydrolase 7 (Homo sapiens) (UniProt Q93009)
Experiment: blocks human USP7 ubiquitin-rhodamine cleavage (AID 1645854)
Details: purified USP7, Ub-rhodamine cleavage fluorescence; at 20 µM; active compounds read high

Chain of Ubiquitin carboxyl-terminal hydrolase 7 (Homo sapiens) (Q93009 whole entry, looked up): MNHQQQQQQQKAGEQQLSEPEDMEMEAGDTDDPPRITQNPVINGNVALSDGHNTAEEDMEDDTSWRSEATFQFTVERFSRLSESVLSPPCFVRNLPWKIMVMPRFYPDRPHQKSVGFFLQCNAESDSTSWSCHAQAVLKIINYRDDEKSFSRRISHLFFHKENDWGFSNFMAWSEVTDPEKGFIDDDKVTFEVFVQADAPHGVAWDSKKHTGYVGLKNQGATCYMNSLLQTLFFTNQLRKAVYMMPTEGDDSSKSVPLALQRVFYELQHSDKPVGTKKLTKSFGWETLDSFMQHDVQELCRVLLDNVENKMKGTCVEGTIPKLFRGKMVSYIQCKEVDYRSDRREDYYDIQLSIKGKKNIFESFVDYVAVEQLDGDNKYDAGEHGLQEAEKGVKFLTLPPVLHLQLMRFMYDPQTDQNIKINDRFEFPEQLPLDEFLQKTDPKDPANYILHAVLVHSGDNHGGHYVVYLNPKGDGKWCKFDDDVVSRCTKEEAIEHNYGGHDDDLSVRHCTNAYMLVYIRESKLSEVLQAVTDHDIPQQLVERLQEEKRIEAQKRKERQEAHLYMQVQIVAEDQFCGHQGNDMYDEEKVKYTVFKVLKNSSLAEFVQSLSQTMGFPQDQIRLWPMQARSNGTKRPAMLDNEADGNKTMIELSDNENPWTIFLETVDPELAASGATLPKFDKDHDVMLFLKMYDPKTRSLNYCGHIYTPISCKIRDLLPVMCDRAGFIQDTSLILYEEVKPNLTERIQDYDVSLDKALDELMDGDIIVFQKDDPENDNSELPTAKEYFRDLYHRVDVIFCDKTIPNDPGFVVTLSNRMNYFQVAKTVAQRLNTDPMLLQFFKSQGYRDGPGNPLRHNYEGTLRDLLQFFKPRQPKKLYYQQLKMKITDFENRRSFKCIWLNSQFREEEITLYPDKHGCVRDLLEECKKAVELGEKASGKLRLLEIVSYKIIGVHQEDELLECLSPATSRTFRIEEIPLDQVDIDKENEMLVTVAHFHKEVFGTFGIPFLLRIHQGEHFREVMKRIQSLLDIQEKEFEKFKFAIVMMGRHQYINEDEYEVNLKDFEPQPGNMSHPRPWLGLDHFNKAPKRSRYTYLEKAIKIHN

inhibition, inactive:
CCc1ccc(-n2nnc(C(=O)Nc3nnc(CC)s3)c2C)cc1 0.00527%, COc1ccc(C(=O)NC(C(=O)OCC(=O)c2ccc(C)cc2)C(C)C)cc1OC (stereo unspecified) 3.56%, Cc1nnc(C(=O)Nc2ccc(C(=O)NCc3ccccc3C)cc2)s1 6.22%, Cc1nccn1-c1cc(N2CCCC2)nc2ccnn12 -3.6%, Cc1ccccc1NC(=O)N1CCC(CC(=O)N2CCCCC2)CC1 5.39%, CCCN(C(=O)c1cccc2c1SCCC2=O)c1ccc(F)cc1 -4.01%, O=C(CCc1ccccc1)N1C[C@@H]2OCC(=O)N(C3CCOCC3)[C@H]2C1 10.2%, NC(=O)c1ccccc1NC(=O)C1CN(c2nc3c(F)cccc3s2)C1 -0.695%, Fc1ccc(-c2nn(-c3cccc(F)c3)c3c2cnc2cc4c(cc23)OCO4)cc1 8.85%, COc1ccc(CC(=O)N2CCC3(CC2)OC(C(=O)NCC(C)C)Cn2ccnc23)cc1 (stereo unspecified) -0.841%, COc1ccccc1CN1C[C@@H]2C[C@@H](O)CN2C[C@@H]1Cc1ccccc1 -13%, O=C1CCCC2=C1C(c1ccc(O)cc1)n1ncc(C(=O)Nc3ccccc3)c1N2 (stereo unspecified) 1.67%, CCS(=O)(=O)N1CCC(c2nc(C)c(-c3ccnc(C)n3)s2)CC1 3.86%, Cn1cncc1-c1cncc(CC2CCCN(S(C)(=O)=O)C2)n1 (stereo unspecified) 0.0473%, COCCNc1nn2c(-c3ccc4ccccc4c3)cnc2s1 1.48%, CC(C)CCN1C[C@H]2CCN(C(=O)c3cnccn3)CC[C@H]2S1(=O)=O -4.49%, CC(C)C(=O)N[C@@H](CO)[C@H](O)c1ccc([N+](=O)[O-])cc1 0.416%, CC1(C2CCN(C(=O)NC3CCCCC3)CC2)NC(=O)NC1=O (stereo unspecified) 2.45%, O=C(C1CCC1)N1CCCC(c2nc(N3CCOCC3)ncc2-c2cccnc2)C1 (stereo unspecified) 1.73%, CCCn1nccc1C(=O)NC[C@H]1C[C@@]2(C)[C@@H](O)CCCC[C@H]2N1C(C)=O 4.78%, Cc1cccc(C(C)C)c1NC(=O)c1ccc(OCc2ccccc2)cc1 0.214%, Cc1cc(C(=O)N2CCCC2c2ccccc2C)on1 (stereo unspecified) 0.669%, COc1ccc2[nH]c3c(c2c1)CCN1C(=O)CN(CCc2ccccc2)C(=O)C31C (stereo unspecified) 4.73%, O=C(CC1(O)C(=O)N(CCc2ccccc2)c2ccc(Cl)cc21)c1ccc2c(c1)OCCO2 (stereo unspecified) 5.91%, Cc1cc(-c2cnc(C)nc2C2CCN(C(=O)Cc3ccccc3F)CC2)on1 0.853%, CCCNC(=O)c1nc2c(o1)CN(CC1CC1)C2 0.464%, CC1CCc2c(sc3[nH]c(=O)c(C(=O)Nc4ccc(C(N)=O)cc4)c(O)c23)C1 (stereo unspecified) 2.02%, COc1ccc(C2CC(=O)n3nc(-c4cccc(C)c4)nc3S2)cc1 (stereo unspecified) 0.741%, O=C(Nc1ccc(F)cc1)c1ccc(CN2CCOCC2)cc1 3.54%, COc1cc(C(=O)Nc2ccc(-c3nc4cnccc4o3)cc2)cc(OC)c1OC 5%, Cc1ccc(C(=O)N2CC(=O)N(Cc3ccc(Cl)cc3)CC(O)C2)cc1 (stereo unspecified) -42.1%, Cc1nn(Cc2ccccc2)c(C)c1C(=O)NS(=O)(=O)c1ccccc1Cl 1.27%, Cc1ccc(NS(=O)(=O)c2cc(-c3[nH]ncc3C(=O)N3CCCC3)oc2C)cc1F -40.8%, COc1ccccc1NS(=O)(=O)c1ccc2c(c1)C(=O)N(C)c1ncccc1O2 2.84%, Cc1cccc(NC(=O)Cc2nc(C)c(C(=O)NC3CC3)s2)c1C -0.0337%, CSc1cccc(NC(=O)CC(=O)Nc2ccc3nc4n(c(=O)c3c2)CCCCC4)c1 1.86%, COc1ccccc1CNS(=O)(=O)c1ccc2c(c1)C(=O)N(C)c1ncccc1O2 1.09%, COc1cc(C(=O)N[C@@H]2C(=O)Nc3c(c(C)nn3C)[C@H]2c2cccc(Cl)c2)cc(OC)c1OC -9.37%, COc1cc2c(c(OC)c1OC)-c1ccc(N3CCN(Cc4ccccc4)CC3)c(=O)cc1[C@@H](NC(C)=O)CC2 -1.92%, CC(C)CCNC(=O)C(=O)c1cn(CC(=O)N2CCCC2)c2ccccc12 -9.94%, Cc1ccc(NC(=O)N2CCN3CCCCC3C2)c(C)c1 (stereo unspecified) -0.822%, Cc1ccccc1Nc1nccc(C2CCCN(C(=O)C3(c4ccccc4)CC3)C2)n1 (stereo unspecified) -0.199%, Cc1cn(C)c(C2CCCN2C(=O)c2cc(C)nc3onc(C)c23)n1 (stereo unspecified) -2.53%, CCN(c1ccccc1)S(=O)(=O)c1ccc2c(c1)OC(C)CN2C(C)=O (stereo unspecified) -10.2%, O=C1CCC2C(c3ccc4c(c3)OCO4)CC1N2Cc1ccccc1 (stereo unspecified) -3.81%, Cc1csc(C2(NC(=O)Cc3cc(C)on3)CCCC2)n1 -8.11%, O=C(Nc1ccc2c(c1)CCC2)N1CC2CN(S(=O)(=O)c3ccccc3)CC(C1)O2 -2.8%, COCCn1cnc2c1c(=O)n(CC(=O)Nc1c(C)cc(C)cc1C)c(=O)n2Cc1ccccc1 0.0199%, CN(Cc1ccccn1)C(=O)c1cc(-c2ccn(C)n2)n2ccccc12 -10.8%, CCc1cnc(N2CCC3(CCN(C(=O)c4cccnc4)C3)CC2)nc1 1.31%, Cc1cccc(S(=O)(=O)N(CC(=O)N(C)Cc2ccccc2)Cc2ccccc2)c1 -0.03%, Cc1nc2nc(NCc3ccccc3)[nH]n2c(=O)c1CCC(=O)N1CCCCC1C (stereo unspecified) 2.27%, CC(C)Cc1cc(-c2nn3c(-c4ccccc4Cl)nnc3s2)n[nH]1 7.86%, COc1cccc(CC(NC(C)=O)C(=O)NC2CCN(C(=O)C3CCCCC3)CC2)c1 (stereo unspecified) 5.13%, Cc1ccc(-c2nc(Cn3nnc(C(=O)O)c3C)c(C)o2)cc1 1.5%, O=C(CCc1nc(-c2cccnc2)no1)Nc1cc(Cl)ccc1O -16.2%
